The structures appear in SMILES notation. Among all 330,000 compounds or so, about 1,900 (0.58%) were called active. Another 4% or so got no clear call; they are omitted. Cut-off read from the data, not from the text of the source: inconclusive = inhibition above about 70% without an active follow-up result; inactive = below that. Not all results are given here. Entries with a potency or affinity are not part of this list.

The assay is described as follows: M. tuberculosis growth inhibition, HTS (AID 449762).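 Note: bacterial growth assessed after seven days of incubation.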 Particulars: M. tuberculosis H37Rv growth inhibition, 7H9 media; at 25 µM; hits give high values.
For `COc1cc(/C=N/c2oc(C)c(C)c2C#N)cc(Br)c1O`, the inhibition was 12% (inactive).

With `COCCN(C(=O)COC(=O)CCC(=O)c1ccc(Cl)cc1)c1c(N)n(Cc2ccccc2)c(=O)[nH]c1=O`, the inhibition was -11.3% (inactive).

With `Cc1csc(NC(=O)CSc2ccc(-c3ccccc3)nn2)n1`, the inhibition was 1.71% (inactive).

Take `Cc1cc(NC(=O)CSc2ccc(-c3ccccc3)nn2)no1`: the inhibition was -8.31% (inactive). Regarding `COCCNC(=O)c1noc2c1CCc1cc(OC)ccc1-2`, the inhibition is 3.34% (inactive).

As for `O=C(Nc1ccc(C(F)(F)F)cc1)c1ccc(NC(=O)C2CCCO2)cc1` (configuration not stated), the inhibition was -5.77% (inactive). For the compound `Cc1cccc2sc(NNC(=O)C3=COCCO3)nc12`, the inhibition is 2.71% (inactive).

For `CCOC(=O)N1CCN(C(=O)c2cccc(S(=O)(=O)Nc3ccc(Br)cc3)c2)CC1`, the inhibition was 8.88% (inactive). Regarding `CC(NCC(O)COc1ccc2ccccc2c1)c1ccccc1` (configuration not stated), the inhibition is 9.15% (inactive).

On to `COC(=O)C(C)n1nc(C)n(-c2ccc(C)cc2)c1=O` (configuration not stated), for which the inhibition was -0.27% (inactive). Turning to `CCOC(=O)c1nn(-c2ccc(C)cc2)c(=O)cc1OCC(=O)Nc1ccc(OC)cc1`, the inhibition is 8.61% (inactive). For `Cc1cc(NC(=O)c2cncc(Br)c2)ccc1NC(=O)c1cc2ccccc2o1`, the inhibition was 6.1% (inactive). Under `CCC(=O)Nc1ccc(NC(=O)c2ccc3ccccc3c2)cc1` stands -4.7% (inactive); under `O=S1(=O)CCOC[C@H](c2ccccc2)N1Cc1ccccc1F`, 1.26% (inactive); under `CNC(C)C#Cc1ccc2c(=O)c3cc(C)c(C)cc3oc2c1` (configuration not stated), 1.51% (inactive).

As for `CNC(C)C#Cc1ccc2c(=O)c3ccccc3oc2c1` (configuration not stated), the inhibition is 30% (inactive). With `CC(C)(C)OC(=O)C[C@@H]1C/C=C\C[C@@H](CC(=O)N(CCO)Cc2ccccc2)C(=O)NC[C@@H](c2ccccc2)OC1=O`, the inhibition was 4.78% (inactive). As for `CCCCN(C(=O)CC1CCCC1)c1c(N)n(CCCC)c(=O)[nH]c1=O`, the inhibition is -14.4% (inactive). Regarding `O=C(NCC1CCCO1)C1c2ccccc2Oc2ccccc21` (configuration not stated), the inhibition was -7.07% (inactive). The same measure for `Cc1ccc(N(CC(=O)N2CCc3ccccc3C2)S(C)(=O)=O)cc1`: -1.47% (inactive); for `COc1cc(Cl)nn(-c2ccccc2)c1=O`: -13.2% (inactive). Under `COc1c(Cl)cnn(-c2ccccc2)c1=O` stands 6.51% (inactive); under `Cn1c(=O)cc(OCC(=O)NCCCN2CCN(c3cccc(Cl)c3)CC2)c2ccccc21`, 1.78% (inactive); under `C=CCNc1nc(C(=O)OCC(=O)c2ccc(F)cc2)cs1`, -9.37% (inactive). Under `CCN(C(=O)Cc1c(C(=O)O)n(C)c2ccccc12)c1cc(OC)ccc1OC` stands -7.09% (inactive); under `C/C=C(/C)C(=O)Nc1cccc(C2=NOC3(C2)C[C@H](C(N)=O)N(C(=O)c2ccccc2)C3)c1` (some centres not stated), -2.03% (inactive).

As to `C/C=C(\C)C(=O)Nc1cccc(C2=NOC3(C2)C[C@@H](C(N)=O)N(C(=O)c2cc([N+](=O)[O-])cc([N+](=O)[O-])c2C)C3)c1` (some centres not stated), the inhibition was -8.05% (inactive).

The record behind these values is PubChem BioAssay AID449762 (Southern Research Specialized Biocontainment Screening …, 2010).
